The text below walks through data of PubChem BioAssay.

Values without a mark were called inactive. Active and inactive are the calls of the source. Cut-off read from the data, not from the text of the source, unless noted: active = inhibition above about 36%; inactive = the rest.

Test [1] concerns transactivating tegument protein VP16 (Human herpesvirus 1). Briefly: compounds suppressing VP16-driven luciferase signal – cell-based, luminescence, single concentration, counter-screen for SRC2 inhibitor project (AID 652007). The settings on record: cell-based VP16 transactivation luciferase reporter, at 8.9 µM, active compounds read high. (In general: The purpose of a counterscreen is to sort out artefacts and off-target activity.)

Test [2] addresses Nuclear receptor coactivator 2 (Homo sapiens) (UniProt Q15596). As to the kind of experiment: inhibition of GAL4-SRC2 driven luciferase expression – cell-based, luminescence, HEK293, triplicate, confirmation (AID 652008;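 active = mean inhibition above 46.5%, the solvent-only control mean plus 3 SD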;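 note: 0% = DMSO-treated cells and 100% = Gossypol at 36 µM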). The settings on record: HEK293 GAL4-SRC2 luciferase reporter, at 8.9 µM, active compounds read high. (A reporter such as luciferase makes a cellular process visible.)

Nuclear receptor coactivator 2 (Homo sapiens), sequence (Q15596 whole entry, looked up, the tested form may be a part): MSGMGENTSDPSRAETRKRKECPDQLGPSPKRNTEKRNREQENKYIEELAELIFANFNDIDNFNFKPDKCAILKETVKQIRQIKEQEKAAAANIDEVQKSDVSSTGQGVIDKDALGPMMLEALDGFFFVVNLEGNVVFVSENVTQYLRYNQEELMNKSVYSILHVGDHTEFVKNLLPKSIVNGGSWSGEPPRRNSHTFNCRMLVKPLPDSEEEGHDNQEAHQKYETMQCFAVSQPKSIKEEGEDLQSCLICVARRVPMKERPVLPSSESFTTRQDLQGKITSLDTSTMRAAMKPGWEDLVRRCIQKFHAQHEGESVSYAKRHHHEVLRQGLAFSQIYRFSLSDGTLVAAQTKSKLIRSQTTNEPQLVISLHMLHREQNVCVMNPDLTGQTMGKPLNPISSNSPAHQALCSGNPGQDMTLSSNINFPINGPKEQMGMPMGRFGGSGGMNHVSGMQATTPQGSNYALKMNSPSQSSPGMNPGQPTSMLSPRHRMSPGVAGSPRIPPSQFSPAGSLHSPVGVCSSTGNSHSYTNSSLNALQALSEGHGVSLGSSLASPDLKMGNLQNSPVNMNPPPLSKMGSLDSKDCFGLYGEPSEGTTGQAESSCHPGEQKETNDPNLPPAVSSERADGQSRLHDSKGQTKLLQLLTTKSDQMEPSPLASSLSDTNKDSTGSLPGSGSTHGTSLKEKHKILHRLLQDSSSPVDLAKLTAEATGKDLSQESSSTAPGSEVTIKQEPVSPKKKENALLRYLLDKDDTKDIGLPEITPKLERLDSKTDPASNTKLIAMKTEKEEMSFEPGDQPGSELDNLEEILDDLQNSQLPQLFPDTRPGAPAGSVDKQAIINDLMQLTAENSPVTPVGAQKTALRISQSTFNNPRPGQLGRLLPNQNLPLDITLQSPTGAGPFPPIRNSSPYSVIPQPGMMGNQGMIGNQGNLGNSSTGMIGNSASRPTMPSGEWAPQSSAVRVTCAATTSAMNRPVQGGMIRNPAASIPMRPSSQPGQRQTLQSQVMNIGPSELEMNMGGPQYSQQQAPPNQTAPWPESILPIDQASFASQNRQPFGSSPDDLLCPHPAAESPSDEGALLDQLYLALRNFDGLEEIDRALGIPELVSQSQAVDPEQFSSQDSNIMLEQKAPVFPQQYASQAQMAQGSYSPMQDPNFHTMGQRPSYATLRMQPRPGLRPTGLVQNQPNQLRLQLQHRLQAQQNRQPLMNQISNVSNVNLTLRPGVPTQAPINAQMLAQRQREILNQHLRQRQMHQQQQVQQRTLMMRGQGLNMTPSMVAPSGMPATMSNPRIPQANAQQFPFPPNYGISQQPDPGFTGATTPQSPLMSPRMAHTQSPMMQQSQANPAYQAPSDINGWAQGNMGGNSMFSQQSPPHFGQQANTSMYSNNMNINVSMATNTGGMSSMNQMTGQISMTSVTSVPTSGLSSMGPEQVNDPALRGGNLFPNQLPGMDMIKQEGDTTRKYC

What is called inhibition is the relative decrease from the control value, in per cent. Regarding `Cc1ccc(-c2nnc(SCCC(=O)N3CCOCC3)o2)cc1`, the inhibition in test [1] is -40.9%; in test [2], -16.8%.
For `Cc1ccc(C)c(NC(=O)COc2coc(CN3CCc4ccccc4C3)cc2=O)c1`, the figures for the inhibition in test [1] and in test [2] were -2.11% and 22.7%, respectively.
The like results for `O=C(CNC(=O)c1ccc2c(c1)OCO2)Nc1cccc(Br)c1` were, in that order, -13.8% and -16.3%.
The like results for `Cc1cc(C(=O)CN2C(=O)c3ccccc3S2(=O)=O)c(C)n1-c1ccccc1` were, in that order, -10.4% and 55.4% (active).
Consider `O=C(NCc1cccnc1)/C(=C\c1ccc(-c2ccc(Cl)c(Cl)c2)o1)S(=O)(=O)c1ccccc1`, for which the results for the inhibition in test [1] and in test [2] were 75.3% (active) and 66.9% (active), respectively.
Consider `c1ccc(-n2cnc3ccccc32)cc1`, for which the inhibition was -25.6% in test [1] and 5.17% in test [2].
For `O=S(=O)(c1ccc(Cl)cc1)c1snnc1-c1ccccc1`, the inhibition was 31.6% in test [1] and 76.7% (active) in test [2].
On to `O=C(O)c1ccccc1C(=O)Nc1ccc(Oc2ccc3ccccc3c2)cc1`, for which the values for the inhibition in test [1] and in test [2] were 36.4% (active) and 28%, respectively.
Consider `Cc1cc(C)nc(NC(=O)c2c(F)c(F)c(F)c(C(=O)Nc3cc(C)cc(C)n3)c2F)c1`, for which the inhibition in test [1] was 19.3%; in test [2], 48.3% (active).
As to `O=C(/C=C/c1cccnc1)/C=C/c1cccnc1`, the figures for the inhibition in test [1] and in test [2] were 77.1% (active) and 5.81%, respectively.
For `COC(=O)c1ccc(Sc2nnnn2-c2ccccc2)c([N+](=O)[O-])c1`, in that order: 20.1% and 48.2% (active).
For `C=CS(=O)(=O)N(Cc1ccc(F)cc1)C(=C)C(=O)OC`, in that order: 33.7% and -13.2%.
`C=CCNC(=S)NCc1ccccc1`: the results for the inhibition in test [1] and in test [2] were -11.1% and -24.7%, respectively.
As for `COc1ccc(N(C(=O)CCl)C(C(=O)NCCc2ccccc2)c2cccs2)cc1` (configuration not stated), the figures for the inhibition in test [1] and in test [2] were 32.7% and 58.1% (active), respectively.
For `COc1cccc(/C=C2\SC(=S)N(CCCC(=O)N3CCCCC3CCO)C2=O)c1` (configuration not stated), in that order: 51.2% (active) and 52.2% (active).
As to `O=C(O)CCC(=O)Nc1cccc(-c2csc(-c3ccccc3)n2)c1`, the inhibition is 47.1% (active) in test [1] and 34.6% in test [2].
